This passage reports AC50 and outcome results from PubChem BioAssay (EPA / NIEHS).

Records with an inconclusive call do not appear. Calls of active or inactive are those of the source. The calls were made as follows: active = hit-call score of the fitted dose curve at least 0.9, where 1 is the maximum; inconclusive = response in the unintended direction; inactive = score below 0.9.

One may read the AC50 as the concentration giving half of the maximal activity seen.

PGR (gene 5241), sequence (P06401 whole entry, looked up): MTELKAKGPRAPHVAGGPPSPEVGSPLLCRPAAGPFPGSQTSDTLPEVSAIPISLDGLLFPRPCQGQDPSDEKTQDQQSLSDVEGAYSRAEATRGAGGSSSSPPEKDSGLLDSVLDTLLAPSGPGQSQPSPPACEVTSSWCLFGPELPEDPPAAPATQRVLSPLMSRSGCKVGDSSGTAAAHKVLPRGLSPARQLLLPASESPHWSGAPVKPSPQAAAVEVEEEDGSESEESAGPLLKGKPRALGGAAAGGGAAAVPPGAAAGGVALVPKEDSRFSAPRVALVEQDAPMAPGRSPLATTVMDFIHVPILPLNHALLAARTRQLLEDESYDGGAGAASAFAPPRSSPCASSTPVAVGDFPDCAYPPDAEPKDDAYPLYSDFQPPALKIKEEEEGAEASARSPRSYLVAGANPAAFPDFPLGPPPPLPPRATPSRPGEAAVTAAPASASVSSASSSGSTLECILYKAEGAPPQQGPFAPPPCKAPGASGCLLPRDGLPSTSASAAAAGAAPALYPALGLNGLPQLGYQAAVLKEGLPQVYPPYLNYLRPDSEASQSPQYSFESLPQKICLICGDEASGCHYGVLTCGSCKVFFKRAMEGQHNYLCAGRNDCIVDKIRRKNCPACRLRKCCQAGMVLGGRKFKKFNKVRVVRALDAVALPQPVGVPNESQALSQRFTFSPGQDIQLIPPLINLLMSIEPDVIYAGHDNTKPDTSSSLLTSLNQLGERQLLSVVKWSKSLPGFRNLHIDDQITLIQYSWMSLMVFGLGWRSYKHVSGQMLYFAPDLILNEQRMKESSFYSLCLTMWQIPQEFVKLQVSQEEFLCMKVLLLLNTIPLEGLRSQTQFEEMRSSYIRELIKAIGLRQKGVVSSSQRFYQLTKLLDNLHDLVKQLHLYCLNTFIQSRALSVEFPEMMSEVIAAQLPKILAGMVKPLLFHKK

The target of this experiment is PGR (gene 5241) (UniProt P06401). The experiment can be described thus: NVS_NR_hPR: NovaScreen (NVS) Nuclear Receptor Binding Assay for human Progestron Receptor (PR) (AID 2283360).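 Also: active means loss of bound radioligand signal versus DMSO baseline.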 The protocol:
NVS_NR_hPR is a biochemical, single-readout assay that uses extracted gene-proteins from T47D in a cell-free assay. Measurements were taken 18 hours after chemical dosing in a 96-well plate.NVS_NR_hPR is one of one assay component(s) measured or calculated from the NVS_NR_hPR assay. It is designed to make measurements of radioligand binding, a form of binding reporter, as detected with scintillation counting signals by Lysate-based radiodetection technology.Data from the assay component NVS_NR_hPR was analyzed into 1 assay endpoint. This assay endpoint, NVS_NR_hPR, was analyzed in the positive analysis fitting direction relative to DMSO as the negative control and baseline of activity. Using a type of binding reporter, loss-of-signal activity can be used to understand changes in the binding as they relate to the gene PGR. Furthermore, this assay endpoint can be referred to as a primary readout, because the performed assay has only produced 1 assay endpoint. To generalize the intended target to other relatable targets, this assay endpoint is annotated to the nuclear receptor intended target family, where the subfamily is steroidal.
Binding assays used specific radioligands (tritiated, iodinated) with non-radioactive competitive displacement ligands in agonist or antagonist protocols (as indicated) and various reference compounds and inhibitors to titrate specific binding to receptors and transporters. Most enzyme assays (CYPs, kinases, phosphatases, proteases, HDACs) used recombinant protein and specific substrates (fluorescence mostly, some colorimetric and radioactive) and inhibitors, followed by a biochemical separation of substrate and product. All assays for the biochemical HTS were initially run in duplicate at a single concentration (10 uM for CYP450 assays and 25 uM for all others). […] Each assay was run with positive and negative controls, and concurrent controls on every plate. The follow-up (secondary) screen tested active chemical-pairs in concentration series, as well as a few additional assays not tested in the primary screen, some selected negative inactives, and several cases re-run in the concentration series for confirmatory purposes.
Take `CCCCCCCCCCCCc1ccccc1S(=O)(=O)O`: the AC50 was 15.1 µM (active).

As for `CCCCCCCC(=O)O`, the result was inactive.

Consider `CCCCCCCCCCCCCC[N+](C)(C)C`, for which the AC50 is 39.3 µM (active).

`Oc1cc2ccccc2c2ccccc12`: the AC50 is 11 µM (active).

Take `c1ccc2c(c1)Cc1ccccc1-2`: the call was inactive.

Regarding `Cc1cc(CCN2CCN(c3nsc4ccccc34)CC2)cc2c1NC(=O)CC2(C)C`, the AC50 is 36 µM (active).

As to `C=C(C)C(=O)OCCC(F)(F)C(F)(F)C(F)(F)C(F)(F)C(F)(F)C(F)(F)F`, the compound was called inactive.

Turning to `CCCOc1sc(C(=O)N2CCC(c3cc(CN)ccc3F)CC2)c(C)c1Br`, the compound was classed as inactive.

For `COC(=O)CCCCC(=O)OC`, the compound was called inactive.

As for `CC[C@H](C)[C@@H](C(=O)O)n1sc2ccccc2c1=O`, the compound was called inactive.

As for `CCCCCCC(=O)O`, the compound was classed as inactive.

With `NC(=O)N(O)[C@@H]1C=C[C@H](Oc2cccc(Oc3ccc(F)cc3)c2)C1`, the result was inactive.

Turning to `CCC(=C(c1ccc(O)cc1)c1ccc(OCCN(C)C)cc1)c1ccccc1`, the AC50 is 0.852 µM (active).

`Nc1cccc2c(N)cccc12`: the outcome was inactive.

For the compound `CC[C@H](c1ccc(O)cc1)[C@@H](CC)c1ccc(O)cc1`, the AC50 is 0.431 µM (active).
